Reference: the supplement of paper PMC10849652
The full data set covers some 7,900 targets. This sample favours those with a hit. About 0.6% of all pairs of compound and target were hits.

Experiments:
Test in all cases: log2 fold change, soluble protein after heating vs DMSO (PISA); higher = thermal stabilisation; K562 cells, 10 uM, 30 min; active = over 0.2 and 3.5 SD of the protein, either way, in both replicates (recomputed)
[1] = compound: CC1=C(C=C(C=C1)NC(=O)C2=CC(=CC=C2)C(C)(C)C#N)NC3=CC4=C(C=C3)N=CN(C4=O)C
Outline: (§1)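 K562 cells at 2×10^6 cells/mL were given 10 μM compound for 30 min. Aliquots then went through 3 min of heating across 48°C-58°C, were pooled, and were extracted in PBS with 0.5% NP-40 at 4°C, and the supernatant after 21,000xg for 90 min was quantified by TMTpro 16plex LC-MS/MS with channel sums equalised. Thermal stability relative to control samples, from duplicates, is given as log2 fold change.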

[2] = compound: CC1=C(C=C(C=C1)NC(=O)C2=CC(=CC=C2)N(C)C)NC(=O)C3=CC=C(C=C3)O
Outline: as §1

[3] = compound: CC1=CC=C(C=C1)SC2=C3C=C(SC3=CN=C2)C(=O)N
Outline: as §1

[4] = compound: CC1=NC(=CC=C1)C2=C(N=C(N2)C(C)(C)C)C3=CC4=NC=CN=C4C=C3
Outline: as §1

Nexturastat A = compound: CCCCN(Cc1ccc(C(=O)NO)cc1)C(=O)Nc1ccccc1 [Nexturastat A]
Outline: as §1

vemurafenib = compound: CCCS(=O)(=O)Nc1ccc(F)c(C(=O)c2c[nH]c3ncc(-c4ccc(Cl)cc4)cc23)c1F [vemurafenib]
Outline: as §1

[5] = compound: CCCS(=O)(=O)Nc1ccc(F)c(C(=O)c2c[nH]c3ncc(Cl)cc23)c1F
Outline: as §1

[6] = compound: CCCc1cc(C)[nH]c(=O)c1CNC(=O)c1cc(-c2ccnc(N3CCN(C)CC3)c2)cc2c1cnn2C(C)C
Outline: as §1

givinostat = compound: CCN(CC)Cc1ccc2cc(COC(=O)Nc3ccc(C(=O)NO)cc3)ccc2c1 [givinostat]
Outline: as §1

barasertib = compound: CCN(CCCOc1ccc2c(Nc3cc(CC(=O)Nc4cccc(F)c4)[nH]n3)ncnc2c1)CCOP(=O)(O)O [barasertib]
Outline: as §1

[7] = compound: CC[C@@H]1C(=O)N(C)c2cnc(Nc3ccc(C(=O)NC4CCN(C)CC4)cc3OC)nc2N1C1CCCC1
Outline: as §1

volasertib = compound: CC[C@@H]1C(=O)N(C)c2cnc(Nc3ccc(C(=O)N[C@H]4CC[C@H](N5CCN(CC6CC6)CC5)CC4)cc3OC)nc2N1C(C)C [volasertib]
Outline: as §1

[8] = compound: CC[C@H](C)N1C=C(C2=C(C=C(C=C21)C3=CN=C(C=C3)N4CCNCC4)C(=O)NCC5=C(C=C(NC5=O)C)C)C
Outline: as §1

epoxomicin = compound: CC[C@H](C)[C@@H](C(=O)N[C@@H]([C@@H](C)O)C(=O)N[C@@H](CC(C)C)C(=O)[C@]1(CO1)C)NC(=O)[C@H]([C@@H](C)CC)N(C)C(=O)C [epoxomicin]
Outline: as §1

[9] = compound: CCn1c(C(=O)N(C2CC2)C2CC2)cc2c3c(ncn3C)c(Nc3cc(C)n(C)n3)nc21
Outline: as §1

[10] = compound: CCn1cc(-c2ccnc3[nH]c(-c4cccc(CN(C)C)c4)cc23)c(-c2ccc(NC(=O)N(C)C)cc2)n1
Outline: as §1

[11] = compound: CN(C)CC(=O)Nc1ccc2[nH]c(=O)c3ccccc3c2c1
Outline: as §1

rosiglitazone = compound: CN(CCOC1=CC=C(C=C1)C[C@H]2C(=O)NC(=O)S2)C3=CC=CC=N3 (racemic) [rosiglitazone]
Outline: as §1

[12] = compound: CN1C2=C(C3=C1C(=O)N(N=C3)CC4=CC(=CC=C4)N)SC(=C2)S(=O)C
Outline: as §1

[13] = compound: CN1CCC(CNc2ccc3ncc(-c4cccc(OC(F)(F)F)c4)n3n2)CC1
Outline: as §1

Measured: log2 fold change

PPP4R3B (UniProt Q5MIZ7)
Sequence of UniProt Q5MIZ7 (Q5MIZ7 whole entry, looked up): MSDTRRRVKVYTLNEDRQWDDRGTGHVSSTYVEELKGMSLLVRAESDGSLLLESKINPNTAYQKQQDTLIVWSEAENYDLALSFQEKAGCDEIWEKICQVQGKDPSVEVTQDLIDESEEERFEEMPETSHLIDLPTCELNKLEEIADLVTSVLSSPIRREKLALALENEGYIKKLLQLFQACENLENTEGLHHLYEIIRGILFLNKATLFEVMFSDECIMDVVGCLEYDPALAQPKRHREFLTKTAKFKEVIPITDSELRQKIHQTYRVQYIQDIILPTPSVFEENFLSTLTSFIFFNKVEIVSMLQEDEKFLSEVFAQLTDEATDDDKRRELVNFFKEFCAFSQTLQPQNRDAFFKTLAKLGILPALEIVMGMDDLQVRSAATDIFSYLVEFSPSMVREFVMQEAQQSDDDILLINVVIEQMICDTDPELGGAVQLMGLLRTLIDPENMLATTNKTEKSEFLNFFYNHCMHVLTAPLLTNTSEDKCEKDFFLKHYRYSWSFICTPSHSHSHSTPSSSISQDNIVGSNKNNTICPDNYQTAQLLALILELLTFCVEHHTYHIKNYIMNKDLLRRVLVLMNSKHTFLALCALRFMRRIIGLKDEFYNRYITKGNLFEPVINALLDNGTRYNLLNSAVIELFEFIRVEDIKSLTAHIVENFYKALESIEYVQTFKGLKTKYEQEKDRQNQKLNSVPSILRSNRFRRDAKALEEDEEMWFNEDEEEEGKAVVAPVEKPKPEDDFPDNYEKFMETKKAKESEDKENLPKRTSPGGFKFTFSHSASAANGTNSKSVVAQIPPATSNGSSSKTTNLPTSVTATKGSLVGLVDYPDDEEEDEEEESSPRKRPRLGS
active: volasertib -0.284
inactive: [1] 0.006 | [2] 0.014 | [3] 0.008 | [4] 0.024 | Nexturastat A -0.063 | vemurafenib 0.017 | [5] 0.009 | [6] -0.017 | givinostat 0.049 | barasertib 0.029 | [7] -0.052 | [8] 0.05 | epoxomicin -0.011 | [9] -0.03 | [10] -0.074 | [11] -0.001 | rosiglitazone 0.06 | [12] -0.074 | [13] -0.15

PRPF4B (UniProt Q13523)
Sequence of UniProt Q13523 (Q13523 whole entry, looked up): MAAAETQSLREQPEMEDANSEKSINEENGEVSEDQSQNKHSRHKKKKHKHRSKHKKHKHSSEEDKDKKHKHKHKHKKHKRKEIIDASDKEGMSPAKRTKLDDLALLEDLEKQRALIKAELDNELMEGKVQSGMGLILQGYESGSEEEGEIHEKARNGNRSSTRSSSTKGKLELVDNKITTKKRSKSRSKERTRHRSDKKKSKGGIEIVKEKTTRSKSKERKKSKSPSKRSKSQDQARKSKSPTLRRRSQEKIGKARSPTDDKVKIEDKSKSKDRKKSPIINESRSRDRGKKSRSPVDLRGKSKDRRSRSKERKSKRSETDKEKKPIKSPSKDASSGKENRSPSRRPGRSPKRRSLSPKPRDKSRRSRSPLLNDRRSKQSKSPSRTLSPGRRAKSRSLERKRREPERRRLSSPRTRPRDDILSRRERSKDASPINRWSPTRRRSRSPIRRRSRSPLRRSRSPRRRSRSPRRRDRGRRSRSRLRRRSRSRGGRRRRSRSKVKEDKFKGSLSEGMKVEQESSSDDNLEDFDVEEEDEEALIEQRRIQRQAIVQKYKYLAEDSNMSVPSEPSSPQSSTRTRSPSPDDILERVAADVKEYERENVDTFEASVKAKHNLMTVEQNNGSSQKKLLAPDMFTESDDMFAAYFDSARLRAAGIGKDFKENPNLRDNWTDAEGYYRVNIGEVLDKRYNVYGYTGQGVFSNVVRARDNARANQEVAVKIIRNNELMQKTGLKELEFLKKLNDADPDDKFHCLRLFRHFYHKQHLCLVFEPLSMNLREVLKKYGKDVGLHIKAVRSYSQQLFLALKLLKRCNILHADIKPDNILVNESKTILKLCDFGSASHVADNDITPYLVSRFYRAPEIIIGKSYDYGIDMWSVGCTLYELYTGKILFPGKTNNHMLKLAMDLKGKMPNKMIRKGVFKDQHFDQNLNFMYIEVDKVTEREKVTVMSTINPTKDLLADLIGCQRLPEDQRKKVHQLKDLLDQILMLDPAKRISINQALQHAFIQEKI
inactive: [1] -0.024 | [2] 0.018 | [3] -0.079 | [4] -0.082 | Nexturastat A 0.158 | vemurafenib 0.052 | [5] 0.03 | [6] -0.098 | givinostat 0.082 | barasertib -0.05 | [7] 0.025 | volasertib -0.17 | [8] 0.027 | epoxomicin -0.174 | [9] -0.005 | [10] 0.104 | [11] -0.049 | rosiglitazone 0.011 | [12] 0.081 | [13] 0.019

PRKCG (UniProt P05129)
inactive: [1] 0.085 | [2] -0.117 | [3] -0.058 | [4] 0.021 | Nexturastat A -0.08 | vemurafenib -0.041 | [5] 0.034 | [6] 0.019 | givinostat -0.316 | barasertib -0.094 | [7] -0.253 | volasertib -0.062 | [8] 0.058 | epoxomicin 0.086 | [9] -0.078 | [10] -0.117 | [11] 0.058 | rosiglitazone 0.044 | [12] 0.093 | [13] -0.176

PTGR2 (UniProt Q8N8N7)
Sequence of UniProt Q8N8N7 (Q8N8N7 whole entry, looked up): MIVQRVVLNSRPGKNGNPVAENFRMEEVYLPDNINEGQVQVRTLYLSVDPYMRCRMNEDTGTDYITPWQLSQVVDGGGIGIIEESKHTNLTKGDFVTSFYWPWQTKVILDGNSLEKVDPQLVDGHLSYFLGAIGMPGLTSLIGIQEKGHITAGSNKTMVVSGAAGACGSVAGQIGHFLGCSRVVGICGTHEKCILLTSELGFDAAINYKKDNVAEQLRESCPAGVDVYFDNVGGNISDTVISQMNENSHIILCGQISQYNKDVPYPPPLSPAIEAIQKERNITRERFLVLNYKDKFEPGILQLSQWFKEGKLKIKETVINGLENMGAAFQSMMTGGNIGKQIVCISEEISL
active: [7] 1.1 | volasertib 1.27
inactive: [1] -0.022 | [2] -0.058 | [3] 0.022 | [4] -0.056 | Nexturastat A -0.175 | vemurafenib -0.022 | [5] -0.021 | [6] 0.234 | givinostat 0.139 | barasertib 0 | [8] 0.154 | epoxomicin -0.006 | [9] 0.244 | [10] -0.117 | [11] 0.181 | rosiglitazone -0.009 | [12] 0.025 | [13] -0.278

PHF5A (UniProt Q7RTV0)
Sequence of UniProt Q7RTV0 (Q7RTV0 whole entry, looked up): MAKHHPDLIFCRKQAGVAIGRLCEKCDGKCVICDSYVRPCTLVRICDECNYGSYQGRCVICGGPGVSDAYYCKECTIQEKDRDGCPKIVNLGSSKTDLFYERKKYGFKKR
inactive: [1] -0.019 | [2] -0.046 | [3] -0.023 | [4] -0.012 | Nexturastat A -0.017 | vemurafenib -0.075 | [5] -0.064 | [6] 0.021 | givinostat -0.075 | barasertib -0.032 | [7] 0.013 | volasertib 0.065 | [8] -0.061 | epoxomicin 0.051 | [9] 0.014 | [10] 0.087 | [11] -0.063 | rosiglitazone -0.062 | [12] -0.017 | [13] 0.017

PCNT (UniProt O95613)
active: [13] -0.567
inactive: [1] -0.104 | [2] 0.068 | [3] -0.117 | [4] -0.116 | Nexturastat A 0.007 | vemurafenib -0.122 | [5] -0.103 | [6] -1.05 | givinostat 0.255 | barasertib 0.045 | [7] 0.08 | volasertib 0.131 | [8] -0.147 | epoxomicin -0.177 | [9] -0.105 | [10] -0.002 | [11] -0.101 | rosiglitazone 0.05 | [12] 0.158

PSMD2 (UniProt Q13200)
Sequence of UniProt Q13200 (Q13200 whole entry, looked up): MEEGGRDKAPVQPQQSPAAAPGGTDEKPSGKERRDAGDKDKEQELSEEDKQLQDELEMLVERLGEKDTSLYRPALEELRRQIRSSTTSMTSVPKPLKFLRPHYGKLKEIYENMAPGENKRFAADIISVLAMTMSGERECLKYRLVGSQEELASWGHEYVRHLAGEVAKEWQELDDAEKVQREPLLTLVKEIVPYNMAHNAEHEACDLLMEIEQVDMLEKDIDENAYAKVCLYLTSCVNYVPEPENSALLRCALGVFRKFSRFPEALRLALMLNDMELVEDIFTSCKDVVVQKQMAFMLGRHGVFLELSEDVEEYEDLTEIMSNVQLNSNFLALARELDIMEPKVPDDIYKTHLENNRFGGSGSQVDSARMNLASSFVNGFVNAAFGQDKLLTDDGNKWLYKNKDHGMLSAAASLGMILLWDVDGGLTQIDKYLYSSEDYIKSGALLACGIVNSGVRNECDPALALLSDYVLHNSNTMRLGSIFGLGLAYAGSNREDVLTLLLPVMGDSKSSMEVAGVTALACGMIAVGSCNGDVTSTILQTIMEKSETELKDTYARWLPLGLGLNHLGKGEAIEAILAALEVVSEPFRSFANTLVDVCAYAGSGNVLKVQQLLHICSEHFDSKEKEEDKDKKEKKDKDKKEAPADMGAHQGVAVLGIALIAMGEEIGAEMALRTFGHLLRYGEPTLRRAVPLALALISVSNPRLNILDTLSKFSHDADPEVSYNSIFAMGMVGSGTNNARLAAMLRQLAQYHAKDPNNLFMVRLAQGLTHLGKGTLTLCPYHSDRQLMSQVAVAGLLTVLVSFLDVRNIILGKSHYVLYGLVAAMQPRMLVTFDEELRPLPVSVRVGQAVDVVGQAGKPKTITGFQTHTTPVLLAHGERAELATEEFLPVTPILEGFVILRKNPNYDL
active: epoxomicin -0.365
inactive: [1] 0.005 | [2] 0.012 | [3] -0.025 | [4] -0.064 | Nexturastat A 0.024 | vemurafenib -0.091 | [5] -0.014 | [6] 0.136 | givinostat -0.048 | barasertib -0.057 | [7] 0.049 | volasertib 0.089 | [8] -0.009 | [9] 0.011 | [10] 0.07 | [11] -0.04 | rosiglitazone -0.024 | [12] 0.021 | [13] 0.055

PIP4P2 (UniProt Q8N4L2)
active: [13] -0.375
inactive: [1] 0.107 | [2] -0.03 | [3] -0.006 | [4] -0.002 | Nexturastat A -0.092 | vemurafenib -0.013 | [5] 0.041 | [6] -0.045 | givinostat -0.067 | barasertib 0 | [7] -0.092 | volasertib -0.054 | [8] -0.07 | epoxomicin -0.192 | [9] 0.053 | [10] 0.004 | [11] -0.018 | rosiglitazone 0.008 | [12] -0.016

PTPMT1 (UniProt Q8WUK0)
Sequence of UniProt Q8WUK0 (Q8WUK0 whole entry, looked up): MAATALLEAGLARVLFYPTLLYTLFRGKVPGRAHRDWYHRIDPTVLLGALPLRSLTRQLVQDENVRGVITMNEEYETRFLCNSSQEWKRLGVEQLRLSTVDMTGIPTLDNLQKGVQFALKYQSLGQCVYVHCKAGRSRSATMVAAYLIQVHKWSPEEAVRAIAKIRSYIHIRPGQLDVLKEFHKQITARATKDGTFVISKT
inactive: [1] 0.043 | [2] -0.019 | [3] 0.025 | [4] 0.025 | Nexturastat A -0.114 | vemurafenib -0.047 | [5] 0.031 | [6] -0.029 | givinostat -0.029 | barasertib 0.041 | [7] -0.298 | volasertib -0.127 | [8] 0.002 | epoxomicin 0.088 | [9] 0.044 | [10] -0.051 | [11] 0.012 | rosiglitazone -0.012 | [12] -0.006
active: [13] -1.21

PIP4P1 isoform 2 (UniProt Q86T03)
Sequence of UniProt Q86T03 (Q86T03 whole entry, looked up): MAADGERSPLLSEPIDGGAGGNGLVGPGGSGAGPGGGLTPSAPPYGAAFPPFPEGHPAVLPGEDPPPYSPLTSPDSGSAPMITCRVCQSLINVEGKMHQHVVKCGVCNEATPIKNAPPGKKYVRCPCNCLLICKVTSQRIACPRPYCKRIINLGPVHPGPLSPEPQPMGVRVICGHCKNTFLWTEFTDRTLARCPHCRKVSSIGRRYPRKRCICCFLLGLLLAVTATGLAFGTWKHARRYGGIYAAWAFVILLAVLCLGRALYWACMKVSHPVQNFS
inactive: [1] -0.018 | [2] -0.001 | [3] -0.019 | [4] 0.039 | Nexturastat A 0.035 | vemurafenib -0.198 | [5] -0.063 | [6] -0.002 | givinostat -0.037 | barasertib 0.001 | [7] -0.058 | volasertib 0.112 | [8] -0.003 | epoxomicin 0.008 | [9] 0.009 | [10] -0.074 | [11] -0.012 | rosiglitazone -0.016 | [12] 0.076 | [13] -0.262

PRKAR2B (UniProt P31323)
Sequence of UniProt P31323 (P31323 whole entry, looked up): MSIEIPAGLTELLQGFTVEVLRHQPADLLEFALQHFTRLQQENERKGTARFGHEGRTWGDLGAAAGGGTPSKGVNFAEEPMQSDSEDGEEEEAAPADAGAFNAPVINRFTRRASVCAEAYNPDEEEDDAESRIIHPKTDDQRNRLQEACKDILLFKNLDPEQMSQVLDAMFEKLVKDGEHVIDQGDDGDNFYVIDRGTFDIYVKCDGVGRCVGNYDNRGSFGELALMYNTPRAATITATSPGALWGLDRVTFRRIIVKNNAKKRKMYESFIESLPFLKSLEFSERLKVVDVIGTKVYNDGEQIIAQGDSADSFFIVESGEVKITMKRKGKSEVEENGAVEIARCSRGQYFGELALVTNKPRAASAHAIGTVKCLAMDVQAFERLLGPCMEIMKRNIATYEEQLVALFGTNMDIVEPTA
active: [13] -0.495
inactive: [1] 0.04 | [2] 0.017 | [3] 0.038 | [4] 0.022 | Nexturastat A 0.046 | vemurafenib 0.033 | [5] 0.052 | [6] -0.014 | givinostat 0 | barasertib 0.047 | [7] -0.037 | volasertib 0.053 | [8] 0.056 | epoxomicin 0.025 | [9] -0.023 | [10] -0.023 | [11] -0.008 | rosiglitazone 0.051 | [12] 0.005

PRKACB isoform 2 (UniProt P22694)
inactive: [1] -0.014 | [2] 0.015 | [3] 0.011 | [4] 0.077 | Nexturastat A 0.059 | vemurafenib -0.007 | [5] 0.031 | [6] -0.129 | givinostat -0.024 | barasertib 0.036 | [7] -0.025 | volasertib -0.031 | [8] 0.004 | epoxomicin -0.033 | [9] 0.008 | [10] -0.009 | [11] -0.048 | rosiglitazone 0.025 | [12] -0.042 | [13] -0.022

PKN1 isoform 2 (UniProt Q16512)
active: [13] -0.772
inactive: [1] 0.01 | [2] 0.002 | [3] 0.019 | [4] 0.014 | Nexturastat A 0.053 | vemurafenib 0.023 | [5] 0.03 | [6] 0.022 | givinostat 0.059 | barasertib 0.03 | [7] 0.005 | volasertib -0.105 | [8] 0.084 | epoxomicin 0.014 | [9] -0.185 | [10] -0.038 | [11] 0.009 | rosiglitazone 0.06 | [12] -0.021

PDCD6IP (UniProt Q8WUM4)
Sequence of UniProt Q8WUM4 (Q8WUM4 whole entry, looked up): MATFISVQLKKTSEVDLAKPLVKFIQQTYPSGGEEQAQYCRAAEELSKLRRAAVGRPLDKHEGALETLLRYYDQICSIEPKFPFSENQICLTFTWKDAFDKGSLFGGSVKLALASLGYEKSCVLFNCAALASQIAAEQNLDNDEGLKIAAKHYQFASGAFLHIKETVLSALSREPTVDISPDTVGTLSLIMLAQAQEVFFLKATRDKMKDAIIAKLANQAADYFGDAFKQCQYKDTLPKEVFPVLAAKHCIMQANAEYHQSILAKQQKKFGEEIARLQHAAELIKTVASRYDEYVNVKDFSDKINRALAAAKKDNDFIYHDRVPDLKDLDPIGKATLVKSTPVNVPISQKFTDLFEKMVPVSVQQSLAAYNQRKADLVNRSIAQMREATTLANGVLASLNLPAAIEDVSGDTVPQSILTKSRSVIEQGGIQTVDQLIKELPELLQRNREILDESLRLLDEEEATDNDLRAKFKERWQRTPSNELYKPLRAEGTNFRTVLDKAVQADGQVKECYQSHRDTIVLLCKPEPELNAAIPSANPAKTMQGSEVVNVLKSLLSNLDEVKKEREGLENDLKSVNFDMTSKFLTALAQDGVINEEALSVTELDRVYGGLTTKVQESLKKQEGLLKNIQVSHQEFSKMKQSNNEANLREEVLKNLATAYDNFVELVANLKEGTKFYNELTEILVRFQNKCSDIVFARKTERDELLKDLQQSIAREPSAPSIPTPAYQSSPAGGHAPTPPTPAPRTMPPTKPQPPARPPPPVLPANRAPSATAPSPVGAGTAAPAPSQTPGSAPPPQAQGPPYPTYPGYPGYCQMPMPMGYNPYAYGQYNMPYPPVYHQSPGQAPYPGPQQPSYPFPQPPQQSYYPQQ
active: volasertib -0.694
inactive: [1] 0.032 | [2] -0.079 | [3] 0.077 | [4] 0.058 | Nexturastat A 0.066 | vemurafenib 0.106 | [5] 0.153 | [6] 0.119 | givinostat 0.183 | barasertib 0.135 | [7] -0.219 | [8] 0.166 | epoxomicin 0.082 | [9] -0.097 | [10] -0.06 | [11] 0.116 | rosiglitazone 0.097 | [12] 0.043 | [13] -0.256

PTDSS1 (UniProt P48651)
inactive: [1] 0.005 | [2] -0.006 | [3] 0.08 | [4] -0.01 | Nexturastat A 0.192 | vemurafenib -0.055 | [5] 0.019 | [6] -0.007 | givinostat 0.072 | barasertib 0.03 | [7] 0.004 | volasertib 0.009 | [8] -0.069 | epoxomicin -0.035 | [9] -0.019 | [10] 0.124 | [11] 0 | rosiglitazone 0.031 | [12] 0.177 | [13] -0.081

PGGHG (UniProt Q32M88)
inactive: [1] 0.017 | [2] -0.127 | [3] 0.197 | [4] -0.003 | Nexturastat A 0 | vemurafenib -0.044 | [5] -0.091 | [6] -0.175 | givinostat -0.003 | barasertib 0.001 | [7] 0.012 | volasertib 0.098 | [8] 0.051 | epoxomicin 0.011 | [9] -0.094 | [10] -0.025 | [11] 0.069 | rosiglitazone 0.029 | [12] -0.025 | [13] -0.096
